Source: PubChem BioAssay AID1347416 (National Center for Advancing Translational Sciences (NCATS), 2020)
About 1,600 (39%) of roughly 4,100 compounds were called active. Inconclusive results (about 25%) are left out. Calls follow the shape of the dose curve; as a rule, active = well fitted inhibition curve with a large enough effect; inconclusive = small, poorly fitted or top-dose-only effect; inactive = no such curve, though single readings can be large or run the other way. The list shows a part of the results.

Assay: qHTS Validation assay for Inhibitors of Plasmodium falciparum Dd2 growth in vitro; also: nearly all actives have a fitted effect of over 70% in size
Conditions: P. falciparum Dd2 in RBCs, SYBR Green growth, 72 h; series mostly up to 28.7 µM; activity change, negative = inhibition: at the top concentration
Procedure, shortened: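 P. falciparum Dd2-infected red blood cells (2.5% hematocrit, 0.3% parasitemia) grown 72 h at 37 °C under 5% O2 with compounds in a titration, 29 uM to 0.5 nM final. Growth read as SYBR Green-1 fluorescence after ~16 h lysis; artesunate 300 nM as positive control.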
% is scaled to controls: 0 for no effect and ±100 for the full control effect; potency is read from the fitted curve at half-maximal effect.

Compound	activity change, negative = inhibition	Potency
Cn1c(=O)c2ccnn2c2ccc(C(=O)NCCN3CCC(N4CCCCC4)CC3)cc21	9.58% (inactive)	
CCC(C)NC(=O)c1ccccc1NC(=O)C1COc2ccccc2O1 (centres undefined)		10.6 µM (active)
COc1ccc(Cl)cc1NC(=O)c1cc(C)nc2c1c(C)nn2-c1ccccc1	-0.338% (inactive)	
O=C(Cn1cc(C(=O)c2ccncc2)c(=O)c2cc(F)ccc21)Nc1ccc(Cl)cc1	5.87% (inactive)	
COc1ccc(OC)c(C2Nc3c(C)cc(C)cc3-c3cc(C)nn32)c1 (centres undefined)	-26.2% (inactive)	
CCOc1ccccc1NC(=O)Nc1ccc2nc(N3CCN(C)CC3)cc(C)c2c1		1.33 µM (active)
Cc1cccc(NC(=O)CCN2CCN(c3ccccc3F)CC2)c1	18.2% (inactive)	
CCn1cnnc1-c1nn(C)c2c1CN(C(=O)CC(C)C)CC2	22.8% (inactive)	
CC(=O)c1sc2c(c1C)c(=O)n(-c1ccc(Cl)cc1)c(=O)n2Cc1cc(=O)n2cc(Cl)ccc2n1		7.5 µM (active)
COc1ccc(C2Cn3cnc(C(=O)N4CCC(C(=O)Nc5ccc(F)c(C)c5)CC4)c3CO2)cc1 (centres undefined)	2.95% (inactive)	
Cc1[nH]n(-c2ccccc2)c(=O)c1/C=N/Nc1nncc(-c2ccccc2)n1		4.22 µM (active)
NC1CCCCN(C(=O)CCc2n[nH]c3c2CCCC3)C1 (centres undefined)	55.9% (inactive)	
CC1=C[C@@H](CN2CCC(C)CC2)[C@H](C(C)C)C[C@H]1Cc1nnc(-c2cccnc2)o1		15.3 µM (active)
CN(C)c1ccc(CC(=O)N2CC[C@@](C)(O)[C@@H](O)C2)cc1	24.5% (inactive)	
COc1ccc(CN2C[C@H]3CN(Cc4c[nH]c5ccccc45)CCN3C2=O)cc1		3.85 µM (active)
COc1ccccc1CNS(=O)(=O)c1ccc2c(c1)CC(=O)N2C	-10.4% (inactive)	
CCCNc1c(NC(=O)COc2ccc(Cl)cc2)c(=O)oc2ccccc12	-24.5% (inactive)	
CCn1nccc1C(=O)N1CCC(C(=O)N2CCCCCCNC(=O)CC2)CC1	4.4% (inactive)	
COc1cccc(S(=O)(=O)N2CCC3(CC2)C(OC)C(=O)N3c2cccc(F)c2)c1 (centres undefined)	9.51% (inactive)	
CCN(CC)CCNC(=O)c1ccc(NC(=O)c2cccc(S(=O)(=O)N3CCc4ccccc43)c2)cc1		5.31 µM (active)
Oc1ccc(Cl)cc1CNCc1ccc(C(F)(F)F)cc1		4.22 µM (active)
Cc1ccc(C(=O)NCCn2c(C)cc3ccccc32)cc1C	0% (inactive)	
CCCc1nnc(C[C@@H]2C[C@@H](C(C)C)[C@H](CN3CCC[C@H]3CO)C=C2C)o1		17.2 µM (active)
CC(C)CN1C(=O)c2cccn2CC1CNC(=O)c1ccccc1 (centres undefined)	11.3% (inactive)	

Compound	activity change, negative = inhibition	Potency
COc1cccc(C2C(C(=O)Nc3ccc(C)cc3C)=C(C)Nc3c(C(=O)Nc4ccccc4)cnn32)c1 (centres undefined)		2.11 µM (active)
CN(Cc1cccn1C)C(=O)C1CC1	50.1% [at 57.5 µM] (inactive)	
CCOC(=O)c1c(S(=O)(=O)N2CCCC(C(=O)N3CCN(c4cccc(C)c4C)CC3)C2)c(C)n(C)c1C (centres undefined)		1.06 µM (active)
CCc1nc2c(c(-c3ccc(O)cc3)n1)CCN(Cc1ccc(OC)cc1)CC2		6.68 µM (active)
C=CCOC(=O)C(C#N)c1nc2ccccc2nc1N1CCC(C(=O)OCC)CC1 (centres undefined)		2.37 µM (active)
CCn1cc(C(=O)N2CCN(c3ccc(OC)cc3)CC2)c(=O)c2cc(S(=O)(=O)N3CCOCC3)ccc21	32.5% (inactive)	
Fc1cc(F)cc(Cc2nc3nccc(-c4cccs4)n3n2)c1	-9.69% (inactive)	
CC(C)Cc1cc(CNc2nccc(-c3cc(C(=O)O)ccn3)n2)no1	51.6% (inactive)	
CCn1cc(C(=O)NCCCN2CCCC(C)C2)c(=O)c2cc(S(=O)(=O)N(C)C3CCCCC3)ccc21 (centres undefined)		8.41 µM (active)
Cc1ccc(CSCc2ccc(C(=O)NC3CC3)o2)cc1		2.66 µM (active)
COc1ccc(C(=O)N2CCN3C(=O)N(C4CCOCC4)C[C@H]3C2)cc1	0% [at 43.1 µM] (inactive)	
CN(C(=O)c1ccc2c(c1)N(Cc1ccc(F)cc1)C(=O)c1ccccc1S2(=O)=O)C1CCCCC1	-13.4% (inactive)	
COc1ccc(CNC(=O)CC[C@@H]2CNC(=O)[C@@H]3C[C@H](NCc4ccccc4)CN23)cc1	41% (inactive)	
CCOc1ccc(NC(=O)c2cc3ccccc3cc2O)cc1		5.31 µM (active)
C[C@H](C(=O)N1CCCC1)C1CC[C@@]2(C)Cc3sc(NC(=O)C4CC4)nc3[C@@H](C)[C@@H]2[C@H]1O (some centres undefined)	41.6% (inactive)	
CCc1cccc(NC(c2nnc(-c3ccccc3)o2)c2ccc(F)cc2Cl)c1 (centres undefined)		6.68 µM (active)
COc1cccc(CN(C)C(=O)CCc2nnc(-c3ccsc3)o2)c1	23.3% (inactive)	
COc1cccc(NC(=O)c2ccc(-c3nnc4ccc(NC(=O)C5CCC5)cn34)cc2)c1		3.76 µM (active)
C=C(C)CSc1nc2sc3c(c2c(=O)n1C1CCCCC1)CCN(C)C3		2.37 µM (active)
COc1cc2nc(N3CCN(c4cc(C)ccc4C)CC3)nc(N)c2cc1OC		6.68 µM (active)
Cc1cnc(C(=O)N[C@@H]2CCC[C@@H]2C(=O)N2CCC(Cc3ccccc3)CC2)cn1	-11.4% (inactive)	
Cn1nc(C(=O)NCC(=O)N2CCCCCCNC(=O)CC2c2ccccc2)c2ccccc21 (centres undefined)		2.11 µM (active)
CC(C)c1nc2c(c(-c3ccc(O)cc3)n1)CCN(Cc1ccc(OC(F)(F)F)cc1)CC2		2.99 µM (active)
Nc1ccc2nc(-c3cccnc3)[nH]c2c1	-37.2% (inactive)	

Compound	activity change, negative = inhibition	Potency
O=C1Nc2ccccc2CN(CC2CC2)C12CCNCC2	1.97% (inactive)	
Oc1ccccc1CN[C@H]1[C@H](O)[C@@H](N2CCC(Cc3ccccc3)CC2)[C@@H]2OC[C@H]1O2		3.44 µM (active)
COc1cccc(OC)c1CN1CCC2(CC1)CC(O)CCO2 (centres undefined)	-0.9% (inactive)	
O=C(N/N=C/c1ccccn1)c1cccs1	46.3% (inactive)	
CC[C@@H](NC(C)=O)C(=O)N1CCOc2c(cc(-c3cccs3)cc2OC)C1	59.3% (inactive)	
CN(C)c1ccc(CN2CCC3(CC2)COc2ccccc2C(=O)N3)cc1		2.66 µM (active)
C/C(=N\NC(=O)c1cccc(Br)c1)c1ccccn1		4.73 µM (active)
COc1ccc(Br)cc1C1C(C(=O)Nc2ccc(C)cc2C)=C(C)Nc2ncnn21 (centres undefined)	66.2% (inactive)	
O=C(C1CCC1)N1CCC2(CC1)CC(N(Cc1ccccc1)C1CC1)CCO2 (centres undefined)	-0.913% (inactive)	
COc1ccccc1-c1[nH]nc2ncc(-c3c(C)noc3C)nc12	36.2% [at 43.1 µM] (inactive)	
CCC(C)c1ccc(NC(=O)c2cccnc2)cc1 (centres undefined)	-5.75% (inactive)	
CCOCc1cc(CN2CCN(c3ccccc3OC)CC2)c(O)c2ncccc12		5.96 µM (active)
CN(CC1CCOCC1)C(=O)c1cccc(Cl)c1	17.8% (inactive)	
Cc1cccc(NC2=C/C(=N/S(=O)(=O)c3cccs3)c3ccccc3C2=O)c1		0.168 µM (active)
Cc1ccc(-c2cn3c(n2)N(C(=O)c2sc(C)nc2C)CCC3)cc1	22.3% (inactive)	
CCCN(CC1CC1)C(=O)[C@@H]1COCC(=O)N1Cc1ccccc1	-21.1% (inactive)	
O=C(Nc1ccccc1)[C@H]1O[C@H](CCN2CCN(c3ccc(F)cc3)CC2)CC[C@@H]1O		10.9 µM (active)
COc1ccccc1CNCC(O)(c1ccc(Cl)cc1)c1ccc(Cl)cc1		1.5 µM (active)
O=C1NC(=NC2CCCCC2)C2(CCN(Cc3ccccc3)C2)N1c1cc(F)cc(F)c1 (centres undefined)		4.22 µM (active)
Cc1ccc(S(=O)(=O)Nc2cc(C)cn(Cc3ccc(F)cc3)c2=O)cc1	-2.09% (inactive)	
COc1cccc(NC(=O)c2sc3nc(C)c(C(=O)Nc4ccc(C)cc4C)c(-c4cccs4)c3c2N)c1		5.96 µM (active)
COc1ccc(CN[C@@H]2C=C[C@@H](c3c(C)nn(-c4ccc(OC)cc4)c3C)C2)cc1		4.85 µM (active)
CCCCN(C(=O)c1cccc(S(=O)(=O)N(C)c2ccc(C)cc2)c1)c1c(N)n(CCCC)c(=O)[nH]c1=O		5.31 µM (active)
COc1ccc(-c2cc(=O)oc3c4c(ccc23)OCN(Cc2ccccc2)C4)cc1		2.99 µM (active)

Compound	activity change, negative = inhibition	Potency
Cc1noc(-c2ccn3c(CNC(=O)c4ccccc4Cl)nnc3c2)n1	10.4% (inactive)	
CN1CCN(C(=O)C(C)(C)Oc2nn(Cc3cccc(Cl)c3)c3ccccc23)CC1		7.69 µM (active)
CCOc1c(CNCCSc2nnnn2C)cccc1OC	-28% (inactive)	
O=C1CC(c2ccccc2)N(C(=O)CNC(=O)c2[nH]nc3c2CCc2ccccc2-3)CCCCCCN1 (centres undefined)		2.99 µM (active)
CCN1CCN(C(=O)c2ccc(-c3nnc4ccc(NC(=O)C5CC5)cn34)cc2)CC1		6.68 µM (active)
Cn1cc(-c2cccc(CO)c2)c2nc(COc3ccc(Cl)cc3)cn2c1=O	-17.2% [at 43.1 µM] (inactive)	
COC(=O)c1cc(O)cc(OC)c1Oc1cc(C)cc(O)c1C(=O)O		4.22 µM (active)
CCOCCCNc1nc2cc(OC)c(OC)cc2c2nc(-c3ccccc3)nn12		0.211 µM (active)
C=CCOC(=O)Nc1nc2c(s1)C[C@@H]1[C@](C)(CO)[C@H](O)CC[C@@]1(C)[C@@H]2CC(=O)NC1CCCCC1		3.76 µM (active)
CCOc1ccc(OCC)c(NC(=O)c2nnn(CC(=O)Nc3cc(Cl)ccc3OC)c2N)c1	35% (inactive)	
COc1ccc(CCNC(=O)CCc2cn(Cc3ccc(F)cc3)c3ccccc23)cc1OC	-6.47% (inactive)	
Cc1cccc(C)c1-c1nc(C(=O)NCc2ccc(F)cc2)n2ccccc12	-24.8% (inactive)	
Cc1ccc(CN2CCc3nc(C(=O)Nc4nc(C)cs4)oc3CC2)cc1	-27.9% [at 43.1 µM] (inactive)	
O=C(CCC1CCCN(C(CO)CO)C1)N1CCN(Cc2ccccc2)CC1 (centres undefined)	32% (inactive)	
COc1ccc(-c2cc3ccc(O)c(CN4CCCC(C)C4)c3oc2=O)cc1 (centres undefined)		2.37 µM (active)
O=c1[nH]c(C2CCCN(Cc3ccc(F)cc3)C2)nn1-c1ccc(Cl)cc1 (centres undefined)	-21.6% (inactive)	
CC(=O)N1CCCc2cc(S(=O)(=O)N3CCCC(C(=O)Nc4ccc(C)c(C)c4)C3)ccc21 (centres undefined)	-16.8% (inactive)	
CC(C)C[C@@]12C(=O)N(c3cccc(Br)c3)C(=O)N1[C@H](c1ccc(F)cc1)[C@@H]1C(=O)N(C3CCCCC3)C(=O)[C@@H]12		7.5 µM (active)
N#Cc1ccc(CN2C[C@@H]3C(=O)N(CCN4CCc5ccccc5C4)C(=O)[C@@H]3C2)cc1	-14.5% (inactive)	
Cc1noc([C@@H]2CN(C3CCSCC3)C[C@H]2CO)n1	16.2% (inactive)	
CCC(=O)C1=C(c2cccc([N+](=O)[O-])c2)N(C(=O)CC)n2c(nnc2-c2ccccc2)S1		5.31 µM (active)
Cc1nn(C)c(C)c1CCC(=O)N1CCC(Cc2noc(-c3ccc(F)cc3)n2)C1 (centres undefined)	0.419% (inactive)	
